Results: PubChem BioAssay AID1159580 (chemical genetic matrix, 2015)
About 2,000 (36%) of roughly 5,500 compounds were called active. Not shown: some 18% with an inconclusive outcome. Cut-off read from the data, not from the text of the source: active = normalized growth mostly below about 0.91 (no sharp cut-off); inconclusive = no clear call, values can overlap the other calls; inactive = mostly above about 0.92. This is one part of the list.

Experiment: chemical genetic growth profiling, strain panel (AID 1159580);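 note: tested at 20 µM; growth read once vehicle control cultures reached saturation at 30 °C; 1 = growth at the plate median or of vehicle wells; lower values mean less growth of the strain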
Details: growth OD

Measured: normalized growth

C1CCN2CC3CC(CN4CCCCC34)C2C1 (centres undefined)
inactive: S. cerevisiae deletion strains, locus YJR043C, strain POL32, hits give low values 1.02 | S. cerevisiae deletion strains, locus YJR075W, strain HOC1, hits give low values 1.01 | S. cerevisiae deletion strains, locus YKL009W, strain mrt4, hits give low values 1.02 | S. cerevisiae deletion strains, locus YKL068W, hits give low values 1.01 | S. cerevisiae deletion strains, locus YKL085W, strain MDH1 (second series), hits give low values 1 | S. cerevisiae deletion strains, locus YKL085W, strain MDH1, hits give low values 1 | S. cerevisiae deletion strains, locus YKL160W, strain elf1, hits give low values 0.991 | S. cerevisiae deletion strains, locus YKL190W, strain CNB1, hits give low values 1 | S. cerevisiae deletion strains, locus YKR001C, strain vps1, hits give low values 0.964 | S. cerevisiae deletion strains, locus YKR026C, strain gcn3, hits give low values 1.02 | S. cerevisiae deletion strains, locus YKR091W, strain srl3, hits give low values 1.01 | S. cerevisiae deletion strains, locus YLL001W, strain dnm1, hits give low values 1.04 | S. cerevisiae deletion strains, locus YLL026W, hits give low values 1.01 | S. cerevisiae deletion strains, locus YLL041C, strain sdh2, hits give low values 1.02 | S. cerevisiae deletion strains, locus YLR027C, strain aat2, hits give low values 1.01 | S. cerevisiae deletion strains, locus YLR039C, strain RIC1, hits give low values 1.04 | S. cerevisiae deletion strains, locus YLR058C, strain SHM2, hits give low values 1.02 | S. cerevisiae deletion strains, locus YLR102C, strain apc9, hits give low values 1.01 | S. cerevisiae deletion strains, locus YLR221C, strain rsa3, hits give low values 1.01 | S. cerevisiae deletion strains, locus YLR258W, strain gsy2, hits give low values 1.02 | S. cerevisiae deletion strains, locus YLR262C, strain YPT6 (second series), hits give low values 1 | S. cerevisiae deletion strains, locus YLR262C, strain YPT6, hits give low values 1.01 | S. cerevisiae deletion strains, locus YLR268W, strain sec22, hits give low values 0.894 | S. cerevisiae deletion strains, locus YLR320W, strain mms22, hits give low values 1.03 | S. cerevisiae deletion strains, locus YLR330W, strain CHS5, hits give low values 1.01 | S. cerevisiae deletion strains, locus YLR342W, strain FKS1 (second series), hits give low values 1.03 | S. cerevisiae deletion strains, locus YLR342W, strain FKS1, hits give low values 1.02 | S. cerevisiae deletion strains, locus YLR357W, strain rsc2, hits give low values 1.04 | S. cerevisiae deletion strains, locus YLR370C, strain arc18, hits give low values 1.02 | S. cerevisiae deletion strains, locus YLR371W, strain rom2, hits give low values 0.967 | S. cerevisiae deletion strains, locus YLR384C, strain iki3, hits give low values 1.02 | S. cerevisiae deletion strains, locus YML016C, strain PPZ1, hits give low values 1.01 | S. cerevisiae deletion strains, locus YML032C, strain rad52, hits give low values 1.03 | S. cerevisiae deletion strains, locus YML120C, strain ndi1, hits give low values 1.01 | S. cerevisiae deletion strains, locus YML124C, strain tub3, hits give low values 1.01 | S. cerevisiae deletion strains, locus YMR058W, strain fet3, hits give low values 1.02 | S. cerevisiae deletion strains, locus YMR078C, strain ctf18, hits give low values 1.02 | S. cerevisiae deletion strains, locus YMR125W, strain sto1, hits give low values 1.06 | S. cerevisiae deletion strains, locus YMR129W, hits give low values 1.03 | S. cerevisiae deletion strains, locus YMR205C, strain PFK2, hits give low values 1.04 | S. cerevisiae deletion strains, locus YMR223W, strain ubp8, hits give low values 0.909 | S. cerevisiae deletion strains, locus YMR231W, strain pep5, hits give low values 1.02 | S. cerevisiae deletion strains, locus YMR263W, strain SAP30, hits give low values 0.997 | S. cerevisiae deletion strains, locus YMR307W, strain GAS1, hits give low values 1.02 | S. cerevisiae deletion strains, locus YNL067W, strain RPL9B, hits give low values 0.988 | S. cerevisiae deletion strains, locus YNL071W, strain lat1, hits give low values 1.02 | S. cerevisiae deletion strains, locus YNL128W, strain TEP1, hits give low values 1.01 | S. cerevisiae deletion strains, locus YNL153C, strain GIM3, hits give low values 0.986 | S. cerevisiae deletion strains, locus YNL209W, strain ssb2, hits give low values 1.02 | S. cerevisiae deletion strains, locus YNL233W, strain BNI4, hits give low values 0.998 | S. cerevisiae deletion strains, locus YNL248C, strain rpa49, hits give low values 1.02 | S. cerevisiae deletion strains, locus YNL250W, strain rad50, hits give low values 1.03 | S. cerevisiae deletion strains, locus YNL271C, strain bni1, hits give low values 1.01 | S. cerevisiae deletion strains, locus YNL298W, strain CLA4, hits give low values 1.01 | S. cerevisiae deletion strains, locus YNL322C, strain KRE1 (second series), hits give low values 1.01 | S. cerevisiae deletion strains, locus YNL322C, strain KRE1, hits give low values 1.01 | S. cerevisiae deletion strains, locus YNR049C, strain mso1, hits give low values 1.02 | S. cerevisiae deletion strains, locus YNR052C, strain pop2, hits give low values 1.02 | S. cerevisiae deletion strains, locus YOL006C, strain TOP1, hits give low values 1.03 | S. cerevisiae deletion strains, locus YOL012C, strain htz1 0.345 | S. cerevisiae deletion strains, locus YOL147C, strain pex11, hits give low values 1.01 | S. cerevisiae deletion strains, locus YOR001W, strain rrp6, hits give low values 1.01 | S. cerevisiae deletion strains, locus YOR061W, strain CKA2, hits give low values 1.01 | S. cerevisiae deletion strains, locus YOR069W, strain VPS5, hits give low values 1.01 | S. cerevisiae deletion strains, locus YOR070C, strain gyp1, hits give low values 1.02 | S. cerevisiae deletion strains, locus YOR080W, strain dia2, hits give low values 1.02 | S. cerevisiae deletion strains, locus YOR083W, strain WHI5, hits give low values 0.99 | S. cerevisiae deletion strains, locus YOR106W, strain vam3, hits give low values 1 | S. cerevisiae deletion strains, locus YOR136W, strain idh2, hits give low values 0.961 | S. cerevisiae deletion strains, locus YOR144C, strain elg1, hits give low values 1.01 | S. cerevisiae deletion strains, locus YOR184W, strain ser1, hits give low values 0.959 | S. cerevisiae deletion strains, locus YOR265W, strain rbl2, hits give low values 1.02 | S. cerevisiae deletion strains, locus YOR270C, strain vph1, hits give low values 1.03 | S. cerevisiae deletion strains, locus YOR290C, strain snf2, hits give low values 0.985 | S. cerevisiae deletion strains, locus YOR316C, strain cot1, hits give low values 1.01 | S. cerevisiae deletion strains, locus YPL051W, strain arl3, hits give low values 0.998 | S. cerevisiae deletion strains, locus YPL055C, strain LGE1, hits give low values 1 | S. cerevisiae deletion strains, locus YPL078C, strain atp4, hits give low values 1 | S. cerevisiae deletion strains, locus YPL106C, strain sse1, hits give low values 1.04 | S. cerevisiae deletion strains, locus YPL240C, strain hsp82, hits give low values 1.03 | S. cerevisiae deletion strains, locus YPL241C, strain CIN2, hits give low values 1.01 | S. cerevisiae deletion strains, locus YPR119W, strain clb2, hits give low values 1 | S. cerevisiae deletion strains, locus YPR141C, strain kar3, hits give low values 1.02 | S. cerevisiae deletion strains, locus YPR167C, strain met16, hits give low values 0.992 | S. cerevisiae strains, strain wild type, hits give low values 1.01
active: S. cerevisiae deletion strains, locus YLR418C, strain cdc73, hits give low values 0.811 | S. cerevisiae deletion strains, locus YNL307C, strain MCK1, hits give low values 0.294 | S. cerevisiae deletion strains, locus YPR163C, strain tif3, hits give low values 0.873 | S. cerevisiae deletion strains, strain wtn01, hits give low values 0.863
